# CYP2C9 act – increases human cytochrome P450 2C9 activity; recombinant CYP2C9, luciferin-H conversion, luminescence; stronger effect = higher value; factor 1 = untreated enzyme, 0 = blocked; hit rate 1.4% among 96,000; AID 1024; P11712; activation factor at 5 µM;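 active = activation factor of 2 or more for CYP2C9 at a 5 µM dose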;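 note: 0 = sulfaphenazole-blocked wells and 1 = vehicle-only wells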
# Target sequence (P11712 whole entry, looked up): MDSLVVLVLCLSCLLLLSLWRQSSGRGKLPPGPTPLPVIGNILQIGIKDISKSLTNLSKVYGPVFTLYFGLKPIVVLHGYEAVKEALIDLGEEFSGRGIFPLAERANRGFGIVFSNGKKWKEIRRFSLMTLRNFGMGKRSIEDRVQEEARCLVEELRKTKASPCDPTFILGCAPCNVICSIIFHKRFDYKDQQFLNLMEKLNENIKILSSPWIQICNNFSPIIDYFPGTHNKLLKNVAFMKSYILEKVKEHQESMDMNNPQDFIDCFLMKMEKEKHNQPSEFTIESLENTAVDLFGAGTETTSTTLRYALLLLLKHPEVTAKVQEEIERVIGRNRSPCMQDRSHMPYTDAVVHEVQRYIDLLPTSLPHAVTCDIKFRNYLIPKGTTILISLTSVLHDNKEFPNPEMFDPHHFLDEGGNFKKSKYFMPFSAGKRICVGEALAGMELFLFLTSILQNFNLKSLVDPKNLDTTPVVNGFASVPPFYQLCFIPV
# PostGolgi ctrl – inhibits growth of the yeast control strain; efflux-deficient yeast background strain, growth absorbance A615, 16 h; inhibition, % at 10 µM; hit rate 5% among 98,000
# CYP2C9 inh – human CYP2C9 inhibition; CYP2C9 Supersomes, luciferin-H conversion, luminescence; inhibition, % at 5 µM; hit rate 20% among 96,000;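 active = blocking of liver enzyme CYP2C9 beyond about 50% at 5 µM, limit read from the data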
# CYP2C19 activ – activators of human cytochrome P450 2C19. AID 1025. 96,000 tested, under 10 active. activation factor at 5 µM. recombinant CYP2C19, luciferin-H EGE luminescence; stronger effect = higher value; 0 = fully inhibited enzyme, 1 = untreated enzyme;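 active = activation factor of at least 2 at 5 µM in the primary screen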;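 note: 0 = wells with 2.5 mM tranylcypromine and 1 = vehicle-only wells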
# CYP2C19 inh – blocks human cytochrome P450 2C19; P33261; CYP2C19 Supersomes, luciferin-H EGE luminescence, 30 min; AID 778; inhibition, % at 5 µM; hit rate 21% among 96,000;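 active = CYP2C19 inhibition above a set limit at 5 µM in the primary screen, cut at about 50% in these data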;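 note: plate controls were negative control wells for no effect and 2.5 mM tranylcypromine positive control for full effect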
# PostGolgi yeast – growth inhibition of a yeast mutant, post-Golgi transport screen. post-Golgi transport phenotypic cell assay. inhibition, % at 10 µM. hit rate 0.9% among 98,000. AID 739;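 note: yeast cells grown in 1536-well plates; yeast grown about 18 h at 30C before absorbance read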
# * hit, by the source's call; nt = no result given. Sampled rows, rich in hits. Any-hit rate of the full collection: about 32%. Cut-off read from the data, not from the text of the source, unless noted: active = inhibition above about 30%; inactive = the rest.
SMILES,CYP2C9 act,PostGolgi ctrl,CYP2C9 inh,CYP2C19 activ,CYP2C19 inh,PostGolgi yeast
O=C(CSc1nnc(-c2cccs2)o1)N1CCCc2ccccc21,0.7,5,32,0.2,77*,-4
CCNC(=O)CC1C(=O)N(c2ccc(F)cc2)C(=O)N1Cc1ccccn1 (stereo not given),0.8,7,17,0.9,6,6
CCCOC(=O)C1=C(C)NC2=C(C(=O)CCC2)C1c1ccc(N(C)C)cc1 (stereo not given),0.4,5,56*,0.8,22,-10
CCCSc1nc(N2CCCC2)c2c(c1C#N)CC(C)(C)OC2,0.1,11,94*,0.4,57*,2
COc1ccc(C/C(N)=N/n2cnnc2)cc1Cl,1.2,12,-16,1.1,-10,-2
O=C1CSC(c2ccccn2)N1Cc1cn2ccccc2n1 (stereo not given),1.1,8,-11,0.8,20,2
O=C(CN1CCCCC1)Nc1ccc(NC(=O)c2ccc(Cl)cc2)cc1Cl,0.8,-4,16,0.8,18,-7
O=C(NCc1ccccc1)c1ccccc1OCC(=O)N1CCCCC1,0,-2,100*,0.3,73*,6
Cc1cc(C)n(C(=O)CN2C(=O)COc3ccccc32)n1,0.4,10,57*,0.2,80*,-4
O=C(Nc1ccc2c(c1)oc1ccc(S(=O)(=O)N3CCCC3)cc12)C1CC1,0.5,5,53*,0.8,23,-9
COc1ccc(S(=O)(=O)Nc2ccc(NC(C)=O)cc2)cc1,0.1,24,90*,0,97*,2
Cc1cccc(C)c1NC(=O)c1ccc(-c2ccc(Cl)cc2Cl)o1,0.8,46*,24,1,-1,-6
COc1ccccc1CNC(=O)C1CC(c2cccc([N+](=O)[O-])c2)=NO1 (stereo not given),2.5*,4,-150,0.7,30,11
C/C(=N\NS(=O)(=O)c1ccc(Cl)c([N+](=O)[O-])c1)c1ccc(C)o1,0.1,-6,88*,0.2,83*,2
CCOc1ccc(S(=O)(=O)Nc2ccccc2C(=O)Nc2ccccc2N2CCOCC2)cc1,0.3,34*,69*,0.2,84*,3
O=C(COc1ccc(Cl)cc1Cl)NCc1ccncc1,0,8,95*,0,100*,2
N=c1sccn1CC(=O)Nc1cc(Cl)ccc1Oc1ccccc1,0.9,10,10,0.8,19,-3
Cc1nn(-c2ccc(Cl)c(Cl)c2)c(=O)c2ccccc12,1,49*,3,0.9,7,-1
CCOC(=O)N1CCC(NS(=O)(=O)c2ccc3c(c2)CCN3C(C)=O)CC1,0.7,12,28,1,4,-5
O=C(c1ccco1)c1cn(CC(=O)N2CCCCC2)c2ccccc12,0.7,9,34,0.7,27,2
COc1ccc(C2Nc3ccccc3C(=O)N2Cc2ccco2)cc1COc1ccccc1F (stereo not given),0,16,99*,0.1,90*,-19
Cc1ccccc1-c1nnc(SCC(=O)Nc2cccc(C)c2C)o1,0.6,-9,38,0.9,12,1
Cc1nc(SCC(=O)OCc2ccccc2)c(C#N)c(-c2ccccc2)c1C(=O)Nc1ccccc1,0.4,-1,59*,0.8,19,-7
CC1(C)NC(=O)N(CCCCOc2cccc(C(F)(F)F)c2)C1=O,0.4,13,61*,0.2,85*,20
CCCn1c(N2CCN(CC(=O)Nc3ccc4c(c3)OCCO4)CC2)nc2ccccc21,0.9,7,14,0.8,23,2
SMILES,CYP2C9 act,PostGolgi ctrl,CYP2C9 inh,CYP2C19 activ,CYP2C19 inh,PostGolgi yeast
N#Cc1ccc(CSc2nnc(NC(=O)C3CCCO3)s2)cc1 (stereo not given),0.8,7,19,0.8,20,-2
CC(C)COC(=O)C(N)C(C(=O)OCC(C)C)c1ccccc1 (stereo not given),0.7,14,30,0.8,16,7
Cc1noc(C)c1COC(=O)CCCc1nc2ccccc2s1,0.5,-2,51*,0.6,41,-2
CCCCNC(=O)c1cccc(C(=O)NCCCC)c1,0.5,-4,48,0.7,29,-2
Cn1c(N2CCN(C(=O)Nc3ccc(C(F)(F)F)cc3)CC2)nc2ccccc21,0.8,19,23,0.8,21,-8
Nc1ncncc1-c1ccc([N+](=O)[O-])cc1,1.1,8,-12,1,-1,2
c1ccc2c(c1)OCC(c1nnc3sc(-c4ccc5c(c4)OCO5)nn13)O2 (stereo not given),0.2,8,84*,0.3,65*,11
O=S(=O)(c1ccc(Cl)cc1Br)N1CCCCC1,1.8,6,-85,0.1,87*,-6
CCSc1n[nH]c(=O)[nH]c1=O,1,-6,2,1,-1,-6
O=C(CCC(=O)N(Cc1ccco1)C(C(=O)NC1CCCC1)c1ccncc1)Nc1cccnc1 (stereo not given),0.4,16,61*,0.3,75*,5
O=C(CCCN1C(=O)c2ccccc2C1=O)Nc1sc2c(c1C(=O)NCc1ccco1)CCC2,0,16,96*,0.4,65*,-14
N#Cc1cc(-c2ccccc2)c[nH]c1=O,0.9,7,11,1.1,-9,19
COc1ccc(C(=O)Sc2ccc(C)cc2)cc1OC,1.1,7,-10,0.7,25,-2
Cc1nn(S(=O)(=O)N2CCCCC2)c(C)c1Br,1.1,11,-9,0.8,24,-6
Cc1n[nH]c(C)c1S(=O)(=O)N1CCCC(C(=O)NCc2cccs2)C1 (stereo not given),1.1,4,-6,0.6,36,10
CCOC(=O)N1CCN(C(c2ccc(F)cc2)c2sc3nc(C)nn3c2O)CC1 (stereo not given),1,-7,-4,0.9,8,-9
Cc1ccsc1/C=N/N1CCN(C2c3ccccc3-c3ccccc32)CC1,0.1,2,88*,0.7,29,7
C=CCSc1nnc(-c2nnc(SCC=C)n2-c2ccccc2)n1-c1ccccc1,0.6,33*,36,0.7,32,6
COc1ccc(N2CCN(C(=S)Nc3cc(C)ccc3C)CC2)cc1,0.7,2,25,0.7,32,18
Cc1nc(CS(=O)c2ccc(Cl)cc2)cc(N2CCOCC2)n1 (stereo not given),0.8,-1,17,0.6,45,2
c1ccc2c(-c3ccncc3)c[nH]c2c1,0.1,6,93*,0.1,85*,0
Cc1cccc(OCc2nc(C#N)c(N3CC(C)CC(C)C3)o2)c1 (stereo not given),0.2,12,78*,0.2,82*,-3
CCOC(=O)C(/C=C(\C#N)C(=O)OCC)=C(/N)N1CCN(c2ccccc2)CC1,0.7,2,33,0.7,26,-7
